Source: PubChem
DRD3 antagonist – qHTS of D3 Dopamine Receptor Antagonist: qHTS. D(3) dopamine receptor (Homo sapiens), P35462. D3R cells, DiscoveRx beta-arrestin luminescence, antagonist mode; stronger effect = lower value. max response, negative = inhibition, %. hit rate 2.5% among 360,000. AID 652054, 2013; in the data active = max response below about -50%; inconclusive = no clear call, values can overlap the other calls
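Cells expressing the human receptor were seeded at 1500 cells/well, incubated overnight at 37 degrees C in 5% CO2, then exposed to library compounds with dopamine controls for 90 minutes at 37 degrees C before luminescent detection.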
ClpP mod – qHTS Assay for Activators of ClpP. Potency, µM (series often up to 57.5 µM). ATP-dependent Clp protease proteolytic subunit (Bacillus subtilis (strain 168)), P80244. hit rate 1.9% among 340,000. purified B. subtilis ClpP, FRET peptide cleavage, 20 min; active = well fitted falling curve with a large enough effect; inconclusive = small, poorly fitted or top-dose-only effect; inactive = no such curve, though single readings can be large or run the other way; note: the source files actives as falling curves though it sought activators and does not explain the sign; nearly all actives have a fitted effect of over 65% in size
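Purified B. subtilis ClpP, 10 microg/mL final in Tris/HCl pH8 with KCl, BSA, glycerol and Tween-20, cleaved an Abz/nitrotyrosine-quenched decapeptide. Fluorescence (ex 320, em 430) was read at 0 and 20 min at room temperature. Delta was normalized to 5.8 microM ADEP and DMSO/no-enzyme controls.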
DRD3 agonist – qHTS of D3 Dopamine Receptor Agonist: qHTS. D(3) dopamine receptor (Homo sapiens), P35462. D3R DiscoveRx beta-arrestin cells, luminescence, 90 min. max activation, %. hit rate 0.58% among 410,000. AID 652048, 2013; in the data active = max activation above about 30%
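Agonist-mode cell screen: cells plated at 1500/well and incubated overnight at 37 °C, then exposed to library compounds for 90 min at 37 °C. Detection reagent was added for 30–60 min at room temperature, and luminescence was read.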
HEK293 tox – qHTS of GLP-1 Receptor Inverse Agonists: Cytotox Screen | hit rate 0.13% among 410,000 | AID 624418, 2012 | Potency, µM (top dose mostly 38.3 µM), most hits filed as inhibitors | HEK293 cAMP-luciferase reporter cells, luminescence, 24 h;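 note: loss of luciferase light is scored as toxicity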
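Compound-treated cells are incubated 24 hr at 37 deg C under 5% CO2 after a 12 hour attachment period, then luciferase detection reagent is added and luminescence is measured following 12 min at room temperature; lowered signal indicates toxicity.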
GLP-1R inv ag – qHTS of GLP-1 Receptor Inverse Agonists (Inhibition Mode); HEK293 GLP-1R CRE-luciferase, luminescence, 24 h; GLP-1R form is constitutively active; Potency, µM (series often up to 38.3 µM), usual class: inhibitors; hit rate 1.6% among 410,000; AID 624417, 2012; note: nearly all actives have a fitted effect of over 55% in size
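Assay principle: reduced luminescence from a cAMP-responsive reporter in HEK293 cells co-expressing a constitutively active GLP-1R. Conditions: 24 hr compound incubation, 37 deg C, 5% CO2.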
GLP-1R agonist – qHTS of GLP-1 Receptor Agonists | HEK293 GLP-1R CRE-luciferase, luminescence, 4-6 h; cells express a hypersensitive GLP-1R form | Potency, µM (top dose mostly 45.6 µM), actives largely listed as activators | hit rate 0.007% among 380,000 | Glucagon-like peptide 1 receptor (Homo sapiens), P43220
Large screens that a line does not name were inactive. This is a sample that favours compounds with a hit; in the whole collection about 5.7% have one here. Unless noted, calls come from the whole dose curve; as a rule, active = well fitted curve in the direction sought with a large enough effect; inconclusive = small, poorly fitted or top-dose-only effect, or another doubt; inactive = no such curve, though single readings can be large; an effect the other way counts as inactive or inconclusive.

N/C(=N\OC(=O)c1ccc(=O)n(Cc2ccc(Cl)cc2)c1)c1ccccn1	none
CCOC(=O)CN1CC(C)(C)N(CC(=O)OCC)CC1(C)C	none
CCOC(=O)c1sc(-c2cccs2)nc1C	none
Cc1ccc(S(=O)(=O)N[C@H](C(=O)OCC(=O)NC(=O)c2cccn2C)C(C)C)cc1	DRD3 agonist 35, GLP-1R inv ag inconclusive (no result: ClpP mod)
O=C1CCC[C@@H]2C[C@@]3(C[C@@H]4CCN1[C@H]24)Nc1cc(Cl)c(Cl)cc1NC3=NCc1ccccc1	DRD3 antagonist inconclusive, GLP-1R inv ag 10µM
COc1ccccc1CCNC(=O)C1CC(=O)N(c2ccccc2F)C1 (configuration not stated)	none
C=CCn1c(SCC(=O)N(C)C2CCS(=O)(=O)C2)nnc1-c1ccncc1 (configuration not stated)	DRD3 antagonist -54.1
Cc1cccc(C)c1NC(=O)NCCCN1CCN(c2ccccc2)CC1	DRD3 antagonist inconclusive, DRD3 agonist 38
CC(C)CNS(=O)(=O)c1cc(C(=O)N2CC(C)OC(C)C2)c(Cl)cc1Cl (configuration not stated)	DRD3 antagonist -54.6
COC(=O)[C@H](C)N(Cc1ccc(Cl)c(Cl)c1)S(=O)(=O)CCN1CCCC1	DRD3 antagonist -67.8, GLP-1R inv ag inconclusive
CCN(Cc1ccccc1)S(=O)(=O)c1ccc(C(=O)N(CCCN(C)C)c2nc3cc(OC)ccc3s2)cc1	HEK293 tox inconclusive, GLP-1R inv ag inconclusive (no result: ClpP mod)
CCCc1c(-c2ccccc2)ncn1Cc1ccccc1OC	GLP-1R inv ag inconclusive
CC1(C)OC(=O)C2(Cc3ccc(Cl)cc3N3CCCC32)C(=O)O1 (configuration not stated)	none (no result: DRD3 antagonist, DRD3 agonist, HEK293 tox, GLP-1R inv ag, GLP-1R agonist)
O=C(CSc1ccc2c(c1)OCCO2)NCCc1ccc(Cl)cc1Cl	GLP-1R inv ag 11µM
Cc1cccc(CNC(=O)c2oc3c(c2C)-c2nn(Cc4cccc(Cl)c4)cc2CC3)c1	GLP-1R inv ag inconclusive (no result: DRD3 antagonist, GLP-1R agonist)
Cc1ccc(-c2cc(C(=O)N3CCCC3)no2)cc1	GLP-1R inv ag 3.98µM
COC(=O)c1sccc1NC(=O)c1cc(C)on1	DRD3 antagonist -53, ClpP mod inconclusive
CCOC(=O)c1c(CSc2ccccc2)n(C)c2cc(Br)c(OCC(O)CNC(CO)(CO)CO)cc12 (configuration not stated)	HEK293 tox inconclusive, GLP-1R inv ag 8.9µM
CCc1ccc(NC(=O)C(=O)NCC2CCCO2)cc1 (configuration not stated)	none
FC(F)(F)c1nc2ccccc2[nH]1	none
O=C1NC(c2ccc3c(c2)OCO3)Nc2ccccc21 (configuration not stated)	ClpP mod 32µM
O=C(Nc1cc(Cl)cc(Cl)c1)c1cnn2c1NC(=C1CC1)C=C2C(F)F	none (no result: DRD3 antagonist, DRD3 agonist, HEK293 tox, GLP-1R inv ag, GLP-1R agonist)
COc1cc(-c2nc(-c3ccc4c(c3)-c3ccccc3S4(=O)=O)c(-c3ccccc3)[nH]2)cc(OC)c1OC	GLP-1R inv ag 1.6µM
COc1ccccc1-c1nc2n(n1)C(c1ccccc1Cl)C(C(=O)Nc1cccnc1)=C(C)N2 (configuration not stated)	none (no result: DRD3 antagonist, GLP-1R agonist)
CCCCC(O)(c1ccccc1)C(CN1CCOCC1)c1ccccc1 (configuration not stated)	GLP-1R inv ag 10µM
Cc1cc(F)ccc1NC(=O)C(C(C)C)N1Cc2ccccc2C1=O (configuration not stated)	none (no result: DRD3 antagonist, GLP-1R agonist)
Cc1cc(C(F)(F)F)c2c(C)nn(-c3ccccc3)c2n1	ClpP mod 28µM
NC(=O)C(c1ccc(F)cc1)c1ccc(C(=O)c2ccccc2)cc1 (configuration not stated)	GLP-1R inv ag inconclusive
COc1ccc(-c2nnc(N(C)C(=O)c3ccno3)s2)cc1	ClpP mod 22.4µM
O=C(CN1CCCCC1)Nc1ccc(NC(=O)c2ccc(Cl)cc2)cc1Cl	ClpP mod 14µM
CC(C)[C@H](CO)N(Cc1cccc(F)c1)c1nc(Nc2cccc(Cl)c2)c2ncn(C(C)C)c2n1	ClpP mod inconclusive, GLP-1R inv ag 4µM
CCOC(=O)c1cc2ccccc2n1C1CCN(CCc2ccccc2)CC1	GLP-1R inv ag inconclusive
CC(=O)Nc1ccc(NC(=O)c2oc3c(c2C)-c2nn(Cc4ccccc4Cl)cc2CC3)cc1	ClpP mod 20µM, HEK293 tox inconclusive, GLP-1R inv ag inconclusive (no result: DRD3 antagonist, GLP-1R agonist)
CN(C)CCCN(C(=O)CCc1ccccc1)c1nc2c(F)cccc2s1	none
COC(=O)[C@@]12C[C@@H](CC(=O)NCCCCc3ccccc3)C(=O)N(Cc3ccco3)C1=CCC(C)(C)C2	GLP-1R inv ag 10µM (no result: GLP-1R agonist)
CC1CCN(C(=O)c2[nH]cnc2C(=O)N[C@@H](C)C(=O)OC(C)(C)C)CC1	DRD3 antagonist -52
COc1ccc(S(=O)(=O)N2CCOCC2)cc1NC(=O)Cc1ccsc1	ClpP mod 20µM
COc1ccc(-n2nnnc2SCC(=O)NCCc2ccccc2)cc1	none (no result: DRD3 antagonist)
CSCC(C)N1CCC(CO)(CCc2ccccc2)CC1 (configuration not stated)	none (no result: ClpP mod)
Cc1c(C(=O)NCCc2ccccc2)cccc1-n1cnc2cccnc21	none (no result: DRD3 antagonist, GLP-1R agonist)
Cc1cccc(N2CCN(Cc3nc(-c4ccc(F)cc4F)oc3C)CC2)n1	DRD3 antagonist -86, GLP-1R inv ag inconclusive (no result: ClpP mod)
CCOc1ccccc1CN1[C@@H](c2ccc(OC)cc2)CC(C(=O)OC)(C(=O)OC)[C@H]1c1ccccc1	GLP-1R inv ag inconclusive (no result: GLP-1R agonist)
CCN1CCSc2ccc(C(=O)NC(C)c3ccccc3)cc21 (configuration not stated)	GLP-1R inv ag inconclusive (no result: DRD3 antagonist, GLP-1R agonist)
CCN(CC(O)c1cccc(O)c1)C(=O)C12CC3CC(CC(C3)C1)C2 (configuration not stated)	DRD3 antagonist -78, GLP-1R inv ag inconclusive, GLP-1R agonist 13µM
C=C1SC(Nc2c(C)cc(C)cc2C)=NC12CCCCC2	DRD3 antagonist -54, GLP-1R inv ag inconclusive (no result: ClpP mod)
